Laboratory results taken from the supplement of paper PMC11732987, “Enantioselective OTUD7B fragment discovery through chemoproteomics screening and high-throughput optimisation” (Communications Chemistry, 2025).

Experiments:
Assay in all cases: log2 ratio of Biotin-Ahx-Ub-VS probe labelling (fragment/DMSO); higher = less target engagement (more negative = stronger competition), active = hit call of the paper (q ≤ 0.05, log2 ratio ≤ -1)
Conditions in all cases: compound concentration: 200 uM; treatment time: 3 h
USP19 = biological target: T1, USP19 (UniProt O94966)
T1 sequence (whole entry): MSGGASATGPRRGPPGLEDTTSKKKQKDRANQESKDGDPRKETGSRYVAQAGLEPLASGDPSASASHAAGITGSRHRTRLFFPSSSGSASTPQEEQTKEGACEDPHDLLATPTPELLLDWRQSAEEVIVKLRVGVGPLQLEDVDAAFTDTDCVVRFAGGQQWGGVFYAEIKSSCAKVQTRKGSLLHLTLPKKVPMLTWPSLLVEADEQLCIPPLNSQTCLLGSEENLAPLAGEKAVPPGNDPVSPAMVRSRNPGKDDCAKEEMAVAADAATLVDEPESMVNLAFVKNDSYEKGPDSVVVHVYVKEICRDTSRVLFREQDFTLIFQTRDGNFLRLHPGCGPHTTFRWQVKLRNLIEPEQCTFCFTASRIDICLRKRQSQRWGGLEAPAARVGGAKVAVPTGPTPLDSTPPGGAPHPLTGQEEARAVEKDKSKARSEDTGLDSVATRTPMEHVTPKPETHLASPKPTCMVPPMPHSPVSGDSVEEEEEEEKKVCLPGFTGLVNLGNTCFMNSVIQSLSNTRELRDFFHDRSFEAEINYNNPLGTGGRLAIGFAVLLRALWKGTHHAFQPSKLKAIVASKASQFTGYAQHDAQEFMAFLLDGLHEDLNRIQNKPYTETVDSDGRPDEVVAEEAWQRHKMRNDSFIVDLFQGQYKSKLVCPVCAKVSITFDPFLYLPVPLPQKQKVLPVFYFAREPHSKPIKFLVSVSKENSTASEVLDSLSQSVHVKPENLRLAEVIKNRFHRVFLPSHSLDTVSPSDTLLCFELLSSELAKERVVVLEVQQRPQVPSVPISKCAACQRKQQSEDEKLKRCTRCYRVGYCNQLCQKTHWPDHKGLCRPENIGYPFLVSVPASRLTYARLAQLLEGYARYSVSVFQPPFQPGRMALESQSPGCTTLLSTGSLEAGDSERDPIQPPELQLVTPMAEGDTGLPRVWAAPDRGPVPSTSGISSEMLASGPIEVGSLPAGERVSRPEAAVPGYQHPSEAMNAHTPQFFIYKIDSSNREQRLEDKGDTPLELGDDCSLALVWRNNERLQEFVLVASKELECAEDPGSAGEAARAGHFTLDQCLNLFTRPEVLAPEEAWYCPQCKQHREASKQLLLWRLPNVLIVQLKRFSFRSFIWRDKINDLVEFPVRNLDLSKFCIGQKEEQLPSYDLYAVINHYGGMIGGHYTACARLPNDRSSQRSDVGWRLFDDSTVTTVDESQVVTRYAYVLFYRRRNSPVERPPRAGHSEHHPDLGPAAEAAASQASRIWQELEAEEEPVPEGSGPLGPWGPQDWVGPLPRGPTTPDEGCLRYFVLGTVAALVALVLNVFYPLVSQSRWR
Summary of the method: (§1)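 Labelled DUBs from HEK293T lysate were NeutrAvidin-enriched, digested with LysC and trypsin, and run by diaPASEF LC-MS/MS. Before that, each 495 µg sample in Tris/CHAPS/IGEPAL buffer with protease inhibitors was treated in triplicate with fragment at 200 µM or vehicle for 3 h, then with Biotin-Ahx-Ub-VS at 0.5 µM final for 1 h. Values are average log2 ratios of fragment over vehicle by unpaired t-test, based on global-median-normalised Spectronaut label-free quantities from proteins with ≥2 unique peptides.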

USP22 = biological target: T2, USP22 (UniProt Q9UPT9)
T2 sequence (whole entry): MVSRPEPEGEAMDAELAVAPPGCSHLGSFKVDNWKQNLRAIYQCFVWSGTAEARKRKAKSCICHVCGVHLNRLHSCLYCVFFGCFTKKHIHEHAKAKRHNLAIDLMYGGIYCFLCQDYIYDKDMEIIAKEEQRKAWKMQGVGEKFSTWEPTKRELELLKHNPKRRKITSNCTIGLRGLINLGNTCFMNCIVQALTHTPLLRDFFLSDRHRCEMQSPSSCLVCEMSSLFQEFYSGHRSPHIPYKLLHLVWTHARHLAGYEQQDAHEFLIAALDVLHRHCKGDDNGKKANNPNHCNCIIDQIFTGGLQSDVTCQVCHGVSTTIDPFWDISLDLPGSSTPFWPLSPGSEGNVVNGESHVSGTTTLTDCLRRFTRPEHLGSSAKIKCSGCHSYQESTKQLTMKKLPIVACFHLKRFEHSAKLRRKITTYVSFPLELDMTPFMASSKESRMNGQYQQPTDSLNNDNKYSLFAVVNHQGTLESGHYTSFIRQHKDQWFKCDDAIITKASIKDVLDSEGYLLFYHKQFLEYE
Summary of the method: as §1

USP24 = USP24 (UniProt Q9UPU5)
Summary of the method: as §1

USP25 = biological target: T3, USP25 (UniProt Q9UHP3)
T3 sequence (whole entry): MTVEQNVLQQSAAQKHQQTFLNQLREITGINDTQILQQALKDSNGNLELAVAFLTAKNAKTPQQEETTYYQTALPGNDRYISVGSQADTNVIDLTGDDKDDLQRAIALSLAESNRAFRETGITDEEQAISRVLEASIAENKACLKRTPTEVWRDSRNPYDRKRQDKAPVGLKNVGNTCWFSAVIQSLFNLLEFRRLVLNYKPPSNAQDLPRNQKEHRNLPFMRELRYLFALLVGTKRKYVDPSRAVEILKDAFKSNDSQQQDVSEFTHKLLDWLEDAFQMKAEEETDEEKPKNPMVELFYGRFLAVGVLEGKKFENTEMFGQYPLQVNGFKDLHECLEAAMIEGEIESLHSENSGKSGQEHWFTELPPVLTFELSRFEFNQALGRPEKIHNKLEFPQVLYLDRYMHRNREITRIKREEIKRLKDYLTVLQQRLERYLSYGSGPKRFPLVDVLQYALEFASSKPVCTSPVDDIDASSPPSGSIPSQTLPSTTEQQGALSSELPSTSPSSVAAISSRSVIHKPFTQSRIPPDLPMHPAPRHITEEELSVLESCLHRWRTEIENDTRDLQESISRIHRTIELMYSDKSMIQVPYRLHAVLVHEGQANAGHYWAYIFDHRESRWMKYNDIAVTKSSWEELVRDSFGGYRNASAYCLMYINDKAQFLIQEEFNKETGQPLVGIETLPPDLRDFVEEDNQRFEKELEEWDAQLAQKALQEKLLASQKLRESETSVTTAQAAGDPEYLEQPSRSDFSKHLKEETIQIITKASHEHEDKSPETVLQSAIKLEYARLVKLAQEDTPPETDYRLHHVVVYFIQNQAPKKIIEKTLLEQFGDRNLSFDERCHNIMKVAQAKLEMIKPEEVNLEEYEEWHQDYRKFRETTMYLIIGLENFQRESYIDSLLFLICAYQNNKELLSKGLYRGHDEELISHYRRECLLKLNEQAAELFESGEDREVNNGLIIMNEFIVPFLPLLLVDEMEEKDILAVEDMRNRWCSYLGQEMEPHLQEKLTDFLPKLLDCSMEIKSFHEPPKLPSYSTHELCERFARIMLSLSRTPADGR
Summary of the method: as §1

USP28 = biological target: T4, USP28 (UniProt Q96RU2)
T4 sequence (whole entry): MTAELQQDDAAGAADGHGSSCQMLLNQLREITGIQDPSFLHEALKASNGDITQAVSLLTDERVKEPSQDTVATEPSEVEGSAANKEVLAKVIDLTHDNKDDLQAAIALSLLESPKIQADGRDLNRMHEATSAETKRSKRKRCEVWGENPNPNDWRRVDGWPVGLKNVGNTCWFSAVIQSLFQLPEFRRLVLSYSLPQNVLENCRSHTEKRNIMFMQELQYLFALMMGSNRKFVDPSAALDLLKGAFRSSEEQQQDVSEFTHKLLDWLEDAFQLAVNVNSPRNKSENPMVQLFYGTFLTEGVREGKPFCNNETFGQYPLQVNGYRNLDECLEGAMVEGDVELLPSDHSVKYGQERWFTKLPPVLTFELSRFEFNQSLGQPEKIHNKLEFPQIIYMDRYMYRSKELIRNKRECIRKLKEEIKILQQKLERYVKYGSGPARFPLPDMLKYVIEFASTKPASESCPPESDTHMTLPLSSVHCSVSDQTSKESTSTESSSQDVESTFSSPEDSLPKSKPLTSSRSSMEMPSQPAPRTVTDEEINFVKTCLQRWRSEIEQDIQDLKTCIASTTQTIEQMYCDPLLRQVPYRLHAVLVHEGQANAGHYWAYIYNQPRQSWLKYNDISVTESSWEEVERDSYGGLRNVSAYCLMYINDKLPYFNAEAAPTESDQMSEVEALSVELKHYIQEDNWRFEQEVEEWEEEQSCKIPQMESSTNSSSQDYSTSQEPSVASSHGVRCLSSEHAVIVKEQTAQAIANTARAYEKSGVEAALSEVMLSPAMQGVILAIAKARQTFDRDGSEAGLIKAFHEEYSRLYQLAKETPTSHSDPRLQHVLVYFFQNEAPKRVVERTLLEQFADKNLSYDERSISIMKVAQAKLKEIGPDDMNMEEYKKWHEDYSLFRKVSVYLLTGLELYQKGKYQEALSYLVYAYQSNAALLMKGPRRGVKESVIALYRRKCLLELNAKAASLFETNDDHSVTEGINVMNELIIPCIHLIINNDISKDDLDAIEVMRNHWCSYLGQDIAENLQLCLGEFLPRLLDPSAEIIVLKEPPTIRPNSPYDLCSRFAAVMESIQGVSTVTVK
Summary of the method: as §1

Measured: log2 ratio of Biotin-Ahx-Ub-VS probe labelling

Chain of USP24 (Q9UPU5 whole entry): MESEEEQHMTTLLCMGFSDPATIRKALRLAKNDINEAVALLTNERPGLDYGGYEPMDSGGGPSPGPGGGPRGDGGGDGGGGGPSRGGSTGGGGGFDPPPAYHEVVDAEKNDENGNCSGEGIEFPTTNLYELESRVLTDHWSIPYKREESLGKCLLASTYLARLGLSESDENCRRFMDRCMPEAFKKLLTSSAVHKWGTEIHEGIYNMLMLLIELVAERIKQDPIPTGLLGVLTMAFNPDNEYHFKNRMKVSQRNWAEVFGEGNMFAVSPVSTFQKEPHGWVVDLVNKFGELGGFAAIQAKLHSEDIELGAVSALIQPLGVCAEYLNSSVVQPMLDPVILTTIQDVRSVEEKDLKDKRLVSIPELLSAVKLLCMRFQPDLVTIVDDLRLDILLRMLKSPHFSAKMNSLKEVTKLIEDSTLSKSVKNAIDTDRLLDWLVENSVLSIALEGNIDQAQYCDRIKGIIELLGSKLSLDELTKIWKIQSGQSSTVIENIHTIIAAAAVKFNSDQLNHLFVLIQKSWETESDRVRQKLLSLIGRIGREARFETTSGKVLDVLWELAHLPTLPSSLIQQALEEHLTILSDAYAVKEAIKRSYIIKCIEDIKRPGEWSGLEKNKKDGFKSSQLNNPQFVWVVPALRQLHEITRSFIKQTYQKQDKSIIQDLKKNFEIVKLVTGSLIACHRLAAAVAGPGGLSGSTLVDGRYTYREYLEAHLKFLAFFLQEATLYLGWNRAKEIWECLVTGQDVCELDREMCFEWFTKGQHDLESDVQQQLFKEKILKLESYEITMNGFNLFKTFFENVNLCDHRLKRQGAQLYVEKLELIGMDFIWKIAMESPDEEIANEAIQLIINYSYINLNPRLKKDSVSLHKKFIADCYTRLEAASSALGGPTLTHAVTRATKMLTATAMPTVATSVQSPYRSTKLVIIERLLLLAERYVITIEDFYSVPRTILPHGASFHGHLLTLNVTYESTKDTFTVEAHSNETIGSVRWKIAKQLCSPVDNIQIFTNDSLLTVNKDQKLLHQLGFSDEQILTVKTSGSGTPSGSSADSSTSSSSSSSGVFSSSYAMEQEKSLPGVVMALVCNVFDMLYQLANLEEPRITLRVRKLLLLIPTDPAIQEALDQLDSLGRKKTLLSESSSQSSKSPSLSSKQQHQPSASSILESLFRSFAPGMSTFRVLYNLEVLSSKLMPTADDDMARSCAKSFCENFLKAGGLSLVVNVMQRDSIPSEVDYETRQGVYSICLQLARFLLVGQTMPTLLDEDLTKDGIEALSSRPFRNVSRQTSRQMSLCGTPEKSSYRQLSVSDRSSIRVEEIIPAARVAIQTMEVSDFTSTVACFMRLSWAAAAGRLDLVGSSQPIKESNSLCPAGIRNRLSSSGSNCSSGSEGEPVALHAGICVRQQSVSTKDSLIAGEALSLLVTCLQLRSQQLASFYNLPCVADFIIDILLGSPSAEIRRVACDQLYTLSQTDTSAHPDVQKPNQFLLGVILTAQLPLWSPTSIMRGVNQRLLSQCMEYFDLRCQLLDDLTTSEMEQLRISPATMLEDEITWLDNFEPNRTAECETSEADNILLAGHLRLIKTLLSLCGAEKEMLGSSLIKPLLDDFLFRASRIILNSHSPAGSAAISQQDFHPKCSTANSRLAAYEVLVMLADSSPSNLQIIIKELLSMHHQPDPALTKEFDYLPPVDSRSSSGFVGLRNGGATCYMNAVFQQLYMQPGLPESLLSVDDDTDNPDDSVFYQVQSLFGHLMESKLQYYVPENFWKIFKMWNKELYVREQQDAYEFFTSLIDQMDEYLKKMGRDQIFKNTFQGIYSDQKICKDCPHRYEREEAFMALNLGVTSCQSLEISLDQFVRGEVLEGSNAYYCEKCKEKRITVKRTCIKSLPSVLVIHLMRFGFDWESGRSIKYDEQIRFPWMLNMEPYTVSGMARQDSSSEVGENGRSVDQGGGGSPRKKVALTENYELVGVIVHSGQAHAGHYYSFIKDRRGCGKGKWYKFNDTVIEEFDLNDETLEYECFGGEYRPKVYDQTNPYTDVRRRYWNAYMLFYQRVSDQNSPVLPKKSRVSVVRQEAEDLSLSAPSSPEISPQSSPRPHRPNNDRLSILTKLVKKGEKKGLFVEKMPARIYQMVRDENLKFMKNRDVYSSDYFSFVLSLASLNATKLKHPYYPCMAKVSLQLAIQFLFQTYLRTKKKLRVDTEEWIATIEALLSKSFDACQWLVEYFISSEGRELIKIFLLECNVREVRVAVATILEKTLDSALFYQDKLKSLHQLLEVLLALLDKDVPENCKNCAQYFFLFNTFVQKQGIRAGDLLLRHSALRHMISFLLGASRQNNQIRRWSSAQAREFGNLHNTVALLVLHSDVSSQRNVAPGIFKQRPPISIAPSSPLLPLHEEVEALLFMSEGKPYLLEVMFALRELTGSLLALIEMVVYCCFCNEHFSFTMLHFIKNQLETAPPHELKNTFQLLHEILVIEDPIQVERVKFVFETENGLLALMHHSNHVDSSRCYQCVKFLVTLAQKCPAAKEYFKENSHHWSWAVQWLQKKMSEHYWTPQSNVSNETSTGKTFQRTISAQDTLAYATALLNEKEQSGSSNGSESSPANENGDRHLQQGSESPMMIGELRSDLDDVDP

Cc1ccccc1OCC(=O)N1CCN(C(=O)CCl)CC1
inactive: USP19 -0.401 | USP22 0.0214 | USP24 -0.309 | USP25 -0.0662 | USP28 -0.249
